Source: PubChem BioAssay (Tox21)
Results filed as inconclusive are left out. Active and inactive are the calls of the source. Unless noted, calls come from the whole dose curve; as a rule, active = well fitted curve in the direction sought with a large enough effect in the repeat runs; inconclusive = weak or mixed curves; inactive = no such curve, though single readings can be large; an effect the other way counts as inactive or inconclusive.

Assays:
[1] = biological target: Thyrotropin receptor (Homo sapiens) (UniProt P16473); assay: qHTS assay to identify small molecule agonists of the thyroid stimulating hormone receptor (TSHR) signaling pathway (AID 1224843; calls by dose curve; note: nearly all actives have a fitted effect of over 45% in size)
Sequence of Thyrotropin receptor (Homo sapiens) (P16473 whole entry, looked up): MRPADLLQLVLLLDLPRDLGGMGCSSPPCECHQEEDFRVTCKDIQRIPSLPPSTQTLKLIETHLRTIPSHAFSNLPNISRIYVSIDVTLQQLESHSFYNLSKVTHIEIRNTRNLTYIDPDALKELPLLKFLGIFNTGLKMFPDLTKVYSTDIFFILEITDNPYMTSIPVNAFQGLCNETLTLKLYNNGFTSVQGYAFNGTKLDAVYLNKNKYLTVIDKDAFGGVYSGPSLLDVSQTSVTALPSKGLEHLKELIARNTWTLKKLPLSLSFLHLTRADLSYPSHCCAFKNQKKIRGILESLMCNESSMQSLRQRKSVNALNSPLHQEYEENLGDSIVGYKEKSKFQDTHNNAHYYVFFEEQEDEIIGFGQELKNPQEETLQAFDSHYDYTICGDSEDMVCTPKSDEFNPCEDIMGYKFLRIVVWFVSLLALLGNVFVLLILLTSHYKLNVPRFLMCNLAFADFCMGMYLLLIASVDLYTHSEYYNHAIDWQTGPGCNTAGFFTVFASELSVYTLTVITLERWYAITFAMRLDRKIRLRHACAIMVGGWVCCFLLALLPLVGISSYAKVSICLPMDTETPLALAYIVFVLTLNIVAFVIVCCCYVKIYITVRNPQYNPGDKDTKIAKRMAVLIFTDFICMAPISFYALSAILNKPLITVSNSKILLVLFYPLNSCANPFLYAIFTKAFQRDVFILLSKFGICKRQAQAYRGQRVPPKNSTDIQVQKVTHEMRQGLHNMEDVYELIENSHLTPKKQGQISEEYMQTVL
In short: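 TSHR-HEK293 cells in agonist mode, 30 min room-temperature step, then cAMP measured by competitive HTRF (cAMP-d2 with anti-cAMP cryptate) after 1 h at room temperature. Tested at 15 concentrations in triplicate.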

[2] = qHTS assay to identify small molecule agonists of the hypoxia (HIF-1) signaling pathway - cell viability counter screen (AID 1224844; calls by dose curve; note: nearly all actives have a fitted effect of over 50% in size)
In short: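 Multiplexed with the HRE beta-lactamase assay, this viability read used CellTiter-Glo luminescence (30 min, RT) on HRE-bla ME-180 cells treated 17 hrs with compounds in 0.5% dialyzed FBS medium.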

[3] = qHTS assay to identify small molecule agonists of H2AX (AID 1224845; active = well fitted activation curve with a large enough effect in the signal ratio in the repeat runs, not every such curve was filed as active; the % refers to the signal ratio)
In short: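 Wild-type CHO-K1 cells, plated overnight, exposed 3hr at 37C to 15 concentrations (0.76% DMSO final). Lysed, then HTRF anti-pH2AX (S139) cryptate and anti-H2AX-d2 antibodies, 24 hr room temperature; 665/620 nm emission read.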

[4] = qHTS assay to identify small molecule agonists of the hypoxia (HIF-1) signaling pathway (AID 1224846; active = well fitted activation curve with a large enough effect in the signal ratio in the repeat runs, not every such curve was filed as active; the % refers to the signal ratio)
In short: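 Hypoxia-pathway activation was scored as increased beta-lactamase from an HRE-controlled reporter in ME-180 cells; plated at 2,000 cells per well with 0.5% dialyzed FBS, they were exposed 17 hrs to compounds and then given CCF4-AM.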

[5] = qHTS assay to identify small molecule antagonists of the estrogen related receptor (ERR) signaling pathway from Tox21 library (AID 1224848); note: nearly all actives have a fitted effect of over 50% in size
In short: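 ERR reporter cell line (from NTP) seeded 2,000 cells/well, rested 6 h at 37 C/5% CO2, then pin-dosed with compounds in DMSO. After 18 h at 37 C, ONE-Glo added; luminescence read after 30 min at room temperature.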

[6] = qHTS assay to identify small molecule agonists of the estrogen related receptor (ERR) signaling pathway from Tox21 library (AID 1224849; calls by dose curve; note: nearly all actives have a fitted effect of over 15% in size); conditions: ERR reporter cell line, ONE-Glo luciferase, 18 h; at 92.4 µM (top of the series) unless noted
In short: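 Six hours post-seeding at 37 C/5% CO2, ERR cells receive DMSO-solubilised compounds; after 18 h at 37 C, ONE-Glo reagent is applied and luminescence recorded.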

[7] = qHTS RealTime-Glo MT Cell Viability Assay in HepG2 cells - 24 hour (AID 1224867); note: nearly all actives have a fitted effect of over 50% in size
In short: (§1)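 Cells + NanoLuc/prosubstrate dispensed (600 cells/well) → 5 h at 37 C/5% CO2 → compounds in DMSO transferred → 40 h incubation at 37 C, luminescence read at 0, 8, 16, 24, 32, 40 h.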

[8] = qHTS RealTime-Glo MT Cell Viability Assay in HEK293 cells - 32 hour (AID 1224868); note: top concentration of the series differs between compounds; nearly all actives have a fitted effect of over 50% in size
In short: (§2)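 Tox21 10K qHTS, HEK293, 600 cells/well, RealTime-Glo reagent co-dispensed with cells; 5 h preincubation, compound by pintool, 37 C, luminescence at 0–40 h.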

[9] = A CellTox Green Cytotoxicity Assay to monitor cytotoxicity in HEK293 cells - 0 hour (AID 1224869); note: nearly all actives have a fitted effect of over 50% in size
In short: (§3)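 Seeding of HEK293 cells together with cytotoxicity dye preceded a 5 h incubation at 37 C/5% CO2. Test compounds in DMSO were then added and fluorescence monitored across 40 h.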

[10] = A CellTox Green Cytotoxicity Assay to monitor cytotoxicity in HEK293 cells - 40 hour (AID 1224871); note: nearly all actives have a fitted effect of over 45% in size
In short: as §3

[11] = qHTS RealTime-Glo MT Cell Viability Assay in HEK293 cells - 16 hour (AID 1224872)
In short: as §2

[12] = qHTS RealTime-Glo MT Cell Viability Assay in HepG2 cells - 8 hour (AID 1224873); note: nearly all actives have a fitted effect of over 55% in size
In short: (§4)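 HepG2 cells (600/well) mixed with RealTime-Glo MT reagent, settled 5 h at 37 C/5% CO2 before compound addition. Nonlytic NanoLuc luminescence from viable-cell prosubstrate reduction read repeatedly during 40 h treatment at 37 C.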

[13] = qHTS RealTime-Glo MT Cell Viability Assay in HEK293 cells - 40 hour (AID 1224874); conditions: RealTime-Glo luminescence; max response: active compounds read low; note: nearly all actives have a fitted effect of over 50% in size
In short: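 Tox21 screen in HEK293 using RealTime-Glo MT chemistry, with cells and reagent co-dispensed. Luminescence proportional to viable cell number was captured at intervals during 40 h compound exposure at 37 C.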

[14] = A CellTox Green Cytotoxicity Assay to monitor cytotoxicity in HEK293 cells - 24 hour (AID 1224875); note: nearly all actives have a fitted effect of over 45% in size
In short: as §3

[15] = A CellTox Green Cytotoxicity Assay to monitor cytotoxicity in HepG2 cells - 16 hour (AID 1224876); note: nearly all actives have a fitted effect of over 45% in size
In short: (§5)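 Nonlytic assay: viable cells exclude the dye, so fluorescence scales with cell death. HepG2 at 600 cells/well, compounds added after 5 h, signal read across 40 h.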

[16] = qHTS RealTime-Glo MT Cell Viability Assay in HepG2 cells - 32 hour (AID 1224877); note: nearly all actives have a fitted effect of over 55% in size
In short: as §1

[17] = A CellTox Green Cytotoxicity Assay to monitor cytotoxicity in HepG2 cells - 40 hour (AID 1224879); note: nearly all actives have a fitted effect of over 40% in size
In short: as §5

[18] = qHTS assay to identify small molecule agonists of H2AX - cell viability counter screen (AID 1224847; calls by dose curve; note: top concentration of the series differs between compounds; nearly all actives have a fitted effect of over 30% in size)
In short: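 Compounds tested at 15 concentrations were incubated 3 hr at 37C with wild-type CHO-K1 cells; cellular ATP-based luminescence (CellTiter-Glo) indicated viability.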

[19] = qHTS RealTime-Glo MT Cell Viability Assay in HepG2 cells - 40 hour (AID 1224870); note: nearly all actives have a fitted effect of over 50% in size
In short: as §4

[20] = A CellTox Green Cytotoxicity Assay to monitor cytotoxicity in HepG2 cells - 24 hour (AID 1224878); note: nearly all actives have a fitted effect of over 45% in size
In short: as §5
% is set by controls: 0 for no effect and ±100 for the full control effect.

Cc1cccc(C)c1OCC(C)N (stereo unspecified)
inactive: Potency [1] | outcome [2] | outcome [3] | outcome [4] | Potency [5] | activity change, positive = activation [6] -2% [at 42.5 µM] | outcome [7] | Potency [8] | outcome [9] | Potency [10] | Potency [11] | outcome [12] | max response [13] 2.76% | outcome [14] | outcome [15] | outcome [16] | Potency [17]

CC(C)NCC(O)COc1ccc(COCCOC(C)C)cc1 (stereo unspecified)
inactive: Potency [1] | outcome [2] | outcome [3] | Potency [18] | outcome [7] | Potency [8] | outcome [9] | outcome [19] | Potency [10] | Potency [11] | outcome [12] | max response [13] 3.86% | outcome [14] | outcome [15] | outcome [16] | outcome [20] | Potency [17]

CCCCCCCCC1CCC(=O)O1 (stereo unspecified)
inactive: Potency [1] | outcome [2] | outcome [4] | Potency [18] | Potency [5] | outcome [7] | Potency [8] | outcome [9] | Potency [10] | Potency [11] | outcome [12] | max response [13] -1.86% | outcome [14] | outcome [15] | outcome [20] | Potency [17]

c1ccc2c(c1)ccc1c3ccccc3ccc21
inactive: Potency [1] | outcome [2] | outcome [4] | Potency [18] | outcome [7] | Potency [8] | outcome [9] | Potency [10] | Potency [11] | outcome [12] | max response [13] 6.22% | outcome [14] | outcome [15] | outcome [16] | outcome [20] | Potency [17]

CN1C(C)(C)CCCC1(C)C
inactive: Potency [1] | outcome [2] | Potency [18] | outcome [7] | Potency [8] | outcome [9] | outcome [19] | Potency [10] | Potency [11] | outcome [12] | max response [13] -1.11% | outcome [14] | outcome [15] | outcome [16] | outcome [20] | Potency [17]

CC(CN)CC(C)(C)CCN (stereo unspecified)
inactive: Potency [1] | outcome [2] | outcome [4] | Potency [18] | Potency [8] | outcome [9] | outcome [19] | Potency [10] | Potency [11] | outcome [12] | max response [13] 6.3% | outcome [14] | outcome [15] | outcome [16] | outcome [20] | Potency [17]

CC(CO)c1ccccc1 (stereo unspecified)
inactive: Potency [1] | outcome [2] | outcome [4] | Potency [18] | Potency [8] | outcome [9] | outcome [19] | Potency [11] | outcome [12] | max response [13] -0.132% | outcome [14] | outcome [15] | outcome [16] | outcome [20] | Potency [17]

COCCOCCOCCOCCOCCO
inactive: Potency [1] | outcome [3] | outcome [4] | Potency [18] | Potency [5] | activity change, positive = activation [6] 2.08% | outcome [7] | Potency [8] | outcome [9] | outcome [19] | Potency [10] | Potency [11] | outcome [12] | max response [13] 0.969% | outcome [14] | outcome [15] | outcome [16] | outcome [20] | Potency [17]

CCOC(=O)c1ccc(OC(=O)CCCCCN=C(N)N)cc1
inactive: Potency [1] | outcome [2] | Potency [18] | outcome [7] | Potency [8] | outcome [9] | outcome [19] | Potency [11] | outcome [12] | max response [13] -15.8% | outcome [14] | outcome [15] | outcome [20] | Potency [17]

CCCCCCN
inactive: Potency [1] | outcome [2] | Potency [18] | outcome [7] | Potency [8] | outcome [9] | outcome [19] | Potency [10] | Potency [11] | outcome [12] | max response [13] 9.84% | outcome [14] | outcome [15] | Potency [17]

Brc1ccc(-c2ccccc2)cc1
inactive: Potency [1] | outcome [2] | outcome [4] | Potency [18] | outcome [7] | Potency [8] | outcome [9] | outcome [19] | Potency [10] | Potency [11] | outcome [12] | max response [13] 1.08% | outcome [14] | outcome [15] | outcome [20] | Potency [17]
